# In all, about 2,400 compounds went through this assay and about 2,200 (92%) were called active. So high a share suggests a set chosen from earlier hits. This is one part of the list. A number with no mark means an inactive call.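 How the source made its calls: active means mean inhibition over triplicate runs exceeds the cutoff derived for the earlier primary screen (cut at about 25% in these data); inactive means the rest.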
# Molecular target: Platelet-activating factor acetylhydrolase IB subunit alpha2 (Homo sapiens) (UniProt P68402)
# Sequence (P68402 whole entry, looked up): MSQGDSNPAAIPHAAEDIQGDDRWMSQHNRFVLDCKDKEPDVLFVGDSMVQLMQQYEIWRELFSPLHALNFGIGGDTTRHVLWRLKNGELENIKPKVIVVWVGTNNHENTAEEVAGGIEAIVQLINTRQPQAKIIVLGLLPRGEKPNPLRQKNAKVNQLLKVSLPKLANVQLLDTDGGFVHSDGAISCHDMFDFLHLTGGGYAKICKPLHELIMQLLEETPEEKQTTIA
# Assay: inhibition of human PAFAH1B2 catalytic subunit – biochemical, fluorescence polarization, FP-rhodamine probe, triplicate, confirmation (AID 493034);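 further: 0% = enzyme with DMSO and 100% = wells lacking PAFAH1B2 protein; inhibitors lower polarization by leaving the probe unbound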
# Details: recombinant PAFAH1B2, FP-rhodamine probe fluorescence polarization; at 3.39 µM; active compounds read high
row,Compound,inhibition
1,O=C1NCCOC(=O)[C@H](Cc2ccc(F)cc2)C/C=C\C[C@H]1CC(=O)N(CCO)Cc1ccccc1,14.8%
2,Nc1nc(-c2ccc(Br)cc2)cs1,92.3% (active)
3,CC(C)CNC(=O)c1cccc(NC(=O)CSc2ccc(Cl)cc2)c1,22.5%
4,Cc1c(N=C2C=C(Br)C(=O)C(Br)=C2)c(=O)n(-c2ccccc2)n1C,20.8%
5,COc1cc(Cl)cc(C(c2c(C(=O)O)[nH]c3ccccc23)c2c(C(=O)O)[nH]c3ccccc23)c1O,71% (active)
6,O=S(=O)(NC(=NCCc1ccc(Cl)cc1)c1ccccc1Cl)c1cccs1,110% (active)
7,OC(c1ccccc1)(c1ccc(F)cc1)C(c1ccccc1)N1CCOCC1 (configuration not stated),21.9%
8,CN(C(=O)COC(=O)c1ccc(Cl)c(S(=O)(=O)NCc2ccccc2)c1)C1CCS(=O)(=O)C1 (configuration not stated),19.1%
9,Cc1ccc(N2C(=O)CC(Sc3nc4ccccc4o3)C2=O)cc1Cl (configuration not stated),20.1%
10,O=C(NCCc1ccc(Cl)cc1)c1ccc(=O)[nH]c1,19.5%
11,CCc1ccc(S(=O)(=O)NCCc2csc(-c3ccccc3)n2)s1,22.1%
12,O=S(=O)(NCc1ccc(Cl)cc1)c1ccc(Cl)nc1,22.4%
13,Cc1ccc(S(=O)(=O)N2CCC(=O)N(C(COC(=O)Nc3ccccc3)Cc3ccccc3)CC2)cc1 (configuration not stated),32.5% (active)
14,CC(Sc1ccc(Cl)cc1)C(=O)Nc1ccc(S(=O)(=O)N2CCOCC2)cc1 (configuration not stated),20%
15,C=C(C)C(COc1c2occc2cc2ccc(=O)oc12)OC(C)(C)C(O)COc1c2occc2cc2ccc(=O)oc12 (configuration not stated),67.4% (active)
16,C=CCO/N=C(\C)c1c(O)c(C)c(-c2ccccc2)n(-c2ccccc2)c1=O,25.2% (active)
17,CC1(c2ccc(Cl)cc2)NC(=S)N2C1NC(=S)N2c1ccccc1 (configuration not stated),18.1%
18,Nc1scc(-c2ccncc2)c1Cl,91.5% (active)
19,CCCCNC(=O)Oc1ccc(C(=O)N2c3ccccc3NC(=O)C2C)cc1 (configuration not stated),41.2% (active)
20,S=c1[nH]cnc2sc(-c3ccccc3)cc12,37.9% (active)
21,ONC(=Nc1ccc(Cl)cc1)c1ccccc1,23.1%
22,Cc1ccc(S(=O)(=O)n2oc(=O)c(C3CCCCC3)c2N)cc1,23.5%
23,Cc1ccc(COc2ccc(/C=N/O)cc2)cc1,22.1%

row,Compound,inhibition
1,O=C(COc1ccc(Cl)cc1)NNC(=O)C(=O)N1CCCCC1,19.2%
2,O=C(O/N=C1/CCCc2occc21)c1ccc(Cl)cc1Cl,19.3%
3,Cc1ccc(S(=O)(=O)N2[C@@H](c3ccc(C(C)(C)C)cc3)C(C(=O)O)=CC[C@H]2c2cccc(Cl)c2)cc1,70.5% (active)
4,CC(NC(=O)CN(C)S(=O)(=O)c1cccc2nsnc12)c1ccccc1 (configuration not stated),22.2%
5,O=C1NC[C@@H](c2ccccc2)OC(=O)[C@H](Cc2ccc(F)cc2)CC/C=C/C[C@H]1CC(=O)N(CCO)Cc1ccccc1,52.6% (active)
6,CC(NC(=O)c1cc2cc(Br)ccc2oc1=N)c1ccccc1 (configuration not stated),21.8%
7,CC(NCc1ccc(OCc2ccc(Cl)cc2)cc1)C(O)c1ccccc1 (configuration not stated),68.7% (active)
8,COc1cc(/C=C2\SC(=S)N(CCCCC(=O)O)C2=O)ccc1OS(=O)(=O)c1ccc(C)cc1,30.5% (active)
9,O=c1[nH]c2cc(Cl)ccc2c(O)c1-c1cccc(Oc2ccccc2)c1,27.1% (active)
10,O=C(O)c1[nH]c2ccc(Cl)cc2c1CCN1C(=O)c2ccccc2C1=O,79.2% (active)
11,COc1cc(C(c2c(C(=O)O)[nH]c3ccccc23)c2c(C(=O)O)[nH]c3ccccc23)ccc1OCc1ccccc1,37.9% (active)
12,CCOC(=O)N1CCN(C(=O)c2ccccc2NC(=O)COc2ccccc2)CC1,1.01%
13,CC(C)(C)c1ccc(S(=O)(=O)/N=C2\C=C(NS(=O)(=O)c3ccccc3)C(=O)c3ccccc32)cc1,11.4%
14,O=C(O)CN1C(=O)C2C3CC(C2C1=O)C1C(c2ccc(F)cc2)c2sc(=O)[nH]c2SC31 (configuration not stated),54.6% (active)
15,Cc1cc(C(C)(C)C)cc(S(=O)(=O)Nc2cccc(C(=O)O)c2)c1C,23.3%
16,O=C(CCCN1C(=O)/C(=C\c2ccccc2)SC1=S)Nc1ccc(O)cc1C(=O)O,61.7% (active)
17,COc1cc(/C=C2\SC(=S)N(CC(=O)O)C2=O)ccc1OS(=O)(=O)c1ccc(C)cc1,38.1% (active)
18,NC(=NCCc1ccc(Cl)cc1)NS(=O)(=O)c1ccccc1,49.9% (active)
19,O=C(CSc1n[nH]c(-c2ccc(S(=O)(=O)N3CCCCC3)cc2)n1)Nc1nccs1,44.6% (active)
20,O=C(NNC(=O)C12CC3CC(CC(Cl)(C3)C1)C2)c1csc(N2CCOCC2)n1,23%
21,CC(C)C(C(=O)Nc1nccs1)c1ccc(Cl)cc1 (configuration not stated),17.2%
22,CCCC(=O)Nc1sc(-c2ccccc2)c(-c2ccccc2)c1C(=O)O,43.5% (active)
23,Cc1c(C(=O)N2CCOCC2)cc(C(C)(C)C)n1-c1ccccc1,41% (active)

row,Compound,inhibition
1,Cc1ccc(Sc2ccc(/C=C3/C(=O)NN(c4ccccc4)C3=O)o2)cc1,73.8% (active)
2,N#CC(=C1C=CC(=NO)C(Cl)=C1)c1ccc(Cl)cc1,29.9% (active)
3,O=C(CNC(=O)OCc1ccccc1)Oc1cc2oc(=O)cc(-c3ccccc3)c2cc1Cl,50.6% (active)
4,CC(C)(C)[C@H]1COC(=O)[C@@H](Cc2ccc(F)cc2)C/C=C\C[C@@H](CC(=O)N[C@H](CO)Cc2ccccc2)C(=O)N1,62.1% (active)
5,CCN(Cc1ccccc1)c1ccc(/C=N/NS(=O)(=O)c2cccc([N+](=O)[O-])c2)cc1,63.5% (active)
6,Cc1csc(SCC(=O)NCCc2ccc(Cl)cc2)n1,22.8%
7,O=C(CCc1ccc(O)cc1)c1c(O)cc(O)cc1O,22.2%
8,O=C1NC[C@@H](c2ccccc2)OC(=O)[C@@H](Cc2ccc(F)cc2)CC/C=C/C[C@H]1CC(=O)N(CCO)Cc1ccccc1,57.9% (active)
9,CCN(CC)CCN(C(=O)c1ccc(S(=O)(=O)N(CC)c2ccccc2)cc1)c1nc2c(OC)ccc(OC)c2s1,16.4%
10,O=C(O)COc1ccccc1-c1nc(-c2ccccc2)c(-c2ccccc2)[nH]1,24%
11,Cc1ccc(S(=O)(=O)/N=C2\SC(CC(=O)Nc3ccc(F)cc3)C(=O)N2c2ccccc2)cc1 (configuration not stated),23.5%
12,CCOc1cc2[nH]c(=O)n(CCCC(=O)NCc3ccc(OC)cc3)c(=O)c2cc1OCC,3.79%
13,N#CC1(C#N)CC(C=O)=C(N)C1(C#N)CC(=O)C12CC3CC(CC(C3)C1)C2 (configuration not stated),17.2%
14,CCC(C)CCCCCCCCCCC(=O)O (configuration not stated),16.6%
15,O=C1OC[C@H]2CCCN2C(=O)[C@@H](CC(=O)N(CCO)Cc2ccccc2)C/C=C\C[C@@H]1Cc1ccc(F)cc1,27.5% (active)
16,CN(C)C(=O)NC1CCCCCCCCCCC1,22.7%
17,CN(Cc1ccccc1)C(=O)CN1CCN(S(=O)(=O)c2ccc(Cl)c(Cl)c2)CC1,22.8%
18,Cc1ccc(S(=O)(=O)N2[C@@H](c3ccc(Br)cc3)C(C(=O)O)=CC[C@H]2c2ccc(C(C)C)cc2)cc1,93.5% (active)
19,C[C@H]1CCC[C@]2(C)C[C@H]3OC(=O)C(CN4CCCCCC4)[C@H]3C=C12 (some centres not stated),17.8%
20,C[C@H](NC(=O)c1nc[nH]c1C(=O)NCC(=O)OCc1ccccc1)c1ccccc1,23.8%
21,COc1ccc(NC(=O)Nc2cccc3c2O[C@H](CN(C)C(=O)Nc2ccc(C(F)(F)F)cc2)[C@@H](C)CN([C@H](C)CO)C3=O)cc1,56.9% (active)
22,O=C(COc1ccc(Cl)cc1)NC1=NN(c2ccccc2)C(=O)C1,67.5% (active)
23,CCOc1ccc2nc(NC(=O)CSc3nc(-c4ccccc4)c(C#N)c(=O)[nH]3)sc2c1,81.7% (active)

row,Compound,inhibition
1,O=C(O)c1cc(NC(=S)NC(=O)C(c2ccccc2)c2ccccc2)ccc1Cl,20.9%
2,CCn1cnc2cc(NCc3ccc(Cl)cc3)ccc21,20.5%
3,CC1(C)C(=O)N(c2ccccc2)C1c1ccccc1O (configuration not stated),36.5% (active)
4,O=C(C[C@H]1C/C=C/CC[C@H](Cc2ccc(F)cc2)C(=O)O[C@H](c2ccccc2)CNC1=O)NCCO,23.6%
5,C=CC[C@H](CC(=O)N(CCO)Cc1ccccc1)C(=O)N[C@H](COC(=O)[C@@H](CC=C)Cc1ccc(F)cc1)Cc1ccccc1,58% (active)
6,Cc1ccc(S(=O)(=O)Nc2cc(C)c(O)c(S(=O)(=O)c3ccc(C)cc3)c2)cc1,28.9% (active)
7,NNC(=S)NC1CCCCCCCCCCC1,47.2% (active)
8,CC(C)C1Nc2ccc(S(N)(=O)=O)cc2C2C=CCC21 (configuration not stated),23%
9,CC(Sc1ccc(S(=O)(=O)N2CCN(C)CC2)cn1)C(=O)NC1(C#N)CCCCC1 (configuration not stated),22.4%
10,O=C(CCN1C(=O)/C(=C/c2ccccc2Cl)SC1=S)NC1=NCCS1,6.52%
11,COc1ccc(/C=C2\SC(=O)N(CCCC(=O)Nc3cc(Cl)ccc3C(=O)O)C2=O)cc1,40.3% (active)
12,O=C(O)c1ccc(N=Nc2c(O)[nH]c3ccc(Br)cc23)cc1,25.6% (active)
13,Cc1ccc(S(=O)(=O)N/N=C/c2cccn2-c2ccc(Cl)cc2)cc1,45% (active)
14,Cc1ccc(S(=O)(=O)n2nc(-c3cccnc3)nc2N)cc1,23.2%
15,C[C@H](CO)N1C[C@H](C)[C@@H](CN(C)C(=O)Nc2ccc(C(F)(F)F)cc2)Oc2c(NC(=O)Nc3ccc(C(F)(F)F)cc3)cccc2C1=O,62.5% (active)
16,Cc1ccc(C)c(NC(=S)NCCSc2ccc(Cl)cc2)c1,23.1%
17,CC(=O)N1CCOc2ccc(S(=O)(=O)NCCc3ccc(C)cc3)cc21,23.7%
18,COC(=O)CSc1nnc(SCc2ccc(Cl)cc2)s1,20.6%
19,CCOc1cc(/C=C(/C#N)c2ccc(Cl)cc2)cc(Cl)c1OCC(=O)O,42.5% (active)
20,O=C(O)CCN1C(=O)C2C3CC(C2C1=O)C1C(c2ccccc2)c2sc(=O)[nH]c2SC31 (configuration not stated),79.6% (active)
21,N#C/C(=C\c1cc2c(cc1Br)OCO2)c1ccc(C(=O)O)cc1,23.6%
22,CC(C)CC(C(=O)O)N1C(=O)C2C3CC(C2C1=O)C1C(c2ccccc2)c2sc(=O)[nH]c2SC31 (configuration not stated),39.3% (active)
23,C=CCSc1n[nH]c2nc3c(c(=O)n12)C1(CCCC1)Cc1ccccc1-3,46.3% (active)
